In all, about 290,000 compounds went through this assay and about 370 (0.13%) were called active. The sample holds actives, similar compounds and a random draw of the others, so the mix is not that of the screen.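 Rule for the calls: active = spots per cell inhibited over 60%, with over 100 cells counted and total cytoplasm intensity under 500,000; inconclusive = wells with under 100 cells, flagged as likely toxic; inactive = the rest.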 Entries with a potency or affinity are not part of this list.
What follows are compounds tested against G-protein coupled receptor 55 (Homo sapiens) (UniProt Q9Y2T6) (assay: GPR55 antagonists blocking LPI-driven arrestin recruitment, primary screen, imaging, U2OS, beta-arrestin-GFP, LPI agonist (AID 2013;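 note: U2OS cells stably carrying GPR55 and arrestin-GFP stimulated by 5 µM LPI near EC80; imaged beta-arrestin-GFP aggregate spots per cell after agonist stimulation; plate controls were LPI-stimulated DMSO wells for no effect and DMSO wells without LPI for full effect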)). Conditions: U2OS GPR55 beta-arrestin-GFP translocation imaging, LPI antagonism; at 10 µM; hits give high values.
G-protein coupled receptor 55 (Homo sapiens), sequence (Q9Y2T6 whole entry, looked up): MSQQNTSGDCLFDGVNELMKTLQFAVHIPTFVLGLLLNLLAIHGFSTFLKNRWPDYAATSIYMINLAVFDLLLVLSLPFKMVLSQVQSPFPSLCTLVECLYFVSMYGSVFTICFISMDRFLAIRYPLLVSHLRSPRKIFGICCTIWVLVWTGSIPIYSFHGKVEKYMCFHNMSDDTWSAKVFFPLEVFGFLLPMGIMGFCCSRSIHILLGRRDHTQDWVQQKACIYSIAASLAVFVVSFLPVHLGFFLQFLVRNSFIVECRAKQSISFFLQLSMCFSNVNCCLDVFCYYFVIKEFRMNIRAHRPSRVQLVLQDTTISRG

Row | SMILES | inhibition
1 | c1ccc2c(c1)OCC(c1csc3ncnc(N4CCCC4)c13)O2 (stereo not given) | 26.4% (inactive)
2 | COc1cc(C(=O)NNC(=O)NC2CCCCC2)cc(OC)c1OC | 8.5% (inactive)
3 | CC1=NOC(=O)/C1=C\c1ccc(-c2ccc(Cl)cc2Cl)o1 | 21% (inactive)
4 | CN(C)CCNC(=O)COc1ccc(C23CC4CC(CC(C4)C2)C3)cc1 | 33.6% (inactive)
5 | Cc1cc(SCc2ccc(Br)cc2)nc(=O)[nH]1 | -5.2% (inactive)
6 | O=C(NCCN1CCNC1=O)C1CCC(=O)N(Cc2cccc(C(F)(F)F)c2)C1 (stereo not given) | -10.6% (inactive)
7 | O=S(=O)(c1ccc(Br)cc1)c1nc(-c2ccco2)oc1NCC1CCCO1 (stereo not given) | -16.8% (inactive)
8 | COc1cccc(C(c2nnnn2Cc2ccco2)N2CCN(c3cccc(C)c3C)CC2)c1OC (stereo not given) | 99.7% (active)
9 | O=C(Cn1c(=O)oc2ccccc21)N1CCCC1 | -1.8% (inactive)
10 | O=C(Cc1coc2ccc3ccccc3c12)NC1CCCc2ccccc21 (stereo not given) | -1.1% (inactive)
11 | CC(C)(C)c1ccc(CN2C3=NCCCN3c3ccccc32)cc1 | 29.1% (inactive)
12 | COc1ccc(NC(=O)Cc2c(Cl)cccc2Cl)cn1 | 9% (inactive)
13 | COc1ccc2c(c1)C(NC(C)=O)C(=O)N2CCc1ccccc1 (stereo not given) | 6.6% (inactive)
14 | c1cc2c3c(cccc3c1)C(N1CCCCCC1)=N2 | 17.5% (inactive)
15 | COc1cccc(Nc2cc(C)c3ccccc3n2)c1 | 6.5% (inactive)
16 | CC1CN(C(=O)COC(=O)c2ccc(O)cc2)CC(C)O1 (stereo not given) | 6.6% (inactive)
17 | Cc1nnc(-c2cccc(Br)c2)c2cn(-c3ccccc3)nc12 | 9.1% (inactive)
18 | N=c1c2c(-c3ccccc3)c(-c3ccccc3)n(Cc3ccco3)c2ncn1CCCn1ccnc1 | 24.2% (inactive)
19 | CC(=O)C1=C(C)NC(SCC(=O)c2ccc(F)cc2)=C(C#N)C1c1ccco1 (stereo not given) | 16.8% (inactive)
20 | CCC(=O)N1c2ccc(S(=O)(=O)NCCc3ccc(OC)c(OC)c3)cc2CC1C (stereo not given) | -31.8% (inactive)

Row | SMILES | inhibition
21 | CN(CC(=O)Nc1cccc(F)c1)CC(=O)Nc1ccccc1Oc1ccccc1 | 2.5% (inactive)
22 | CCN(Cc1cn2cccnc2n1)C1CCCCC1 | 87.7% (active)
23 | CCOc1ccc(N(C)S(=O)(=O)c2ccc3[nH]cc(C(=O)NCC4CCCO4)c(=O)c3c2)cc1 (stereo not given) | 8.3% (inactive)
24 | O=C(CSc1ccccc1C(=O)N1CCCCC1)NCC1CCCCC1 | 15.6% (inactive)
25 | COc1ccc(-c2csc3ncnc(Oc4cccc5ccc(C)nc45)c23)cc1 | 7.8% (inactive)
26 | CCc1cc2c(=O)c(-c3ccc4c(c3)OCCO4)coc2cc1OS(C)(=O)=O | 8% (inactive)
27 | COc1ccc(C(=O)C2CCCN(Cc3cn(C)nc3-c3ccccc3)C2)cc1F (stereo not given) | 4.8% (inactive)
28 | Cc1ccc(NC(=O)Nc2cc(Cl)ccc2C2COC(=O)C2=N)cc1 (stereo not given) | 7.5% (inactive)
29 | CN(C)CC(C)(C)CNS(=O)(=O)c1ccc(Cl)s1 | 2.9% (inactive)
30 | Cc1ccc(-c2csc3ncnc(Oc4cccc5ccc(C)nc45)c23)cc1 | 3.8% (inactive)
31 | O=C(NC1CCN(S(=O)(=O)c2ccccc2F)CC1)c1cccnc1 | -8.1% (inactive)
32 | CCOC(=O)C1=C(c2ccccc2)NC(=O)NC1c1ccc(OC)cc1OC (stereo not given) | 11.3% (inactive)
33 | O=C(N1CCC(n2nc(-c3ccccc3)oc2=O)CC1)C1(c2ccccc2)CC1 | -6.7% (inactive)
34 | COc1cc(/C=C(/NC(=O)c2ccccc2)C(=O)N2CCOCC2)c([N+](=O)[O-])cc1OC | 13.2% (inactive)
35 | COc1cc(/C=C2/C(=O)NN(c3ccc(C)c(Cl)c3)C2=O)cc([N+](=O)[O-])c1O | 2.2% (inactive)
36 | O=C(CSC1=NCCS1)Nc1cccc(F)c1 | -2.2% (inactive)
37 | Cn1nc(C(=O)NCc2ccco2)c2ccccc2c1=O | -3.1% (inactive)
38 | Cc1ccc(OCCOc2cccc(Br)c2)c([N+](=O)[O-])n1 | 9.4% (inactive)
39 | C=CCCc1ccc(C#N)c(SCc2c(C(=O)OCC)c3cc(OC(C)=O)c(Br)cc3n2C)n1 | -23.2% (inactive)
40 | COc1ccc(CCNC2=NCC(C)S2)cc1 (stereo not given) | 6.5% (inactive)

Row | SMILES | inhibition
41 | CCc1nc(N2CCN(C(=O)c3ccco3)CC2)c2c3c(sc2n1)CCCC3 | 7.3% (inactive)
42 | Cc1nc(COc2ccc(C(=O)Nc3ccccc3N3CCOCC3)cc2)cs1 | 2.8% (inactive)
43 | CCCN(CC1CC1)C(=O)COC(=O)c1ccc(CNS(=O)(=O)c2ccc(F)c(Cl)c2)cc1 | 0.7% (inactive)
44 | NS(=O)(=O)c1ccc(NC(=S)Nc2ccc(C(=O)N3CCCCC3)cc2)cc1 | 0.7% (inactive)
45 | Cc1c(O)nc2sc3ccccc3n2c1=O | -0.7% (inactive)
46 | Cc1cc(C)nc(SC2CC(=O)N(c3ccc(Cl)cc3)C2=O)n1 (stereo not given) | 20.8% (inactive)
47 | C#CCOCCOCCOCCNc1nc(N2CCN(C(=O)[C@H](CCC(=O)O)n3cc(C(N)CC(C)C)nn3)CC2)nc(N2CCN(C(=O)[C@H](Cc3ccc(O)cc3)n3cc(C(N)[C@H](C)CC)nn3)CC2)n1 (stereo not given in full) | 13% (inactive)
48 | COc1cccc(NC(=O)C23CCC(C)(C(=O)O2)C3(C)C)c1 (stereo not given) | -7.9% (inactive)
49 | COc1ccc(N2C(=O)CSC23C(=O)N2c4c(cccc43)C(C)=CC2(C)C)cc1 (stereo not given) | -6.8% (inactive)
50 | CC1(C(=O)N(Cc2ccccc2)Cc2ccccc2)CC1(Br)Br (stereo not given) | 80.9% (active)
51 | [N-]=[N+]=N[C@@H](CCN1CC[C@H](NC(=O)OCc2ccccc2)CCC1=O)c1ccccc1 | 6.9% (inactive)
52 | Cc1cccc(C)c1NC(=O)C(Cl)C(=O)c1ccccc1 (stereo not given) | 2.5% (inactive)
53 | Cc1ccc(-c2noc(CCC(=O)N(C)c3ccccc3C)n2)cc1 | -2.6% (inactive)
54 | CCN1CCCC1CN(Cc1cc2ccc(C)cc2[nH]c1=O)C(=S)Nc1ccc(F)cc1 (stereo not given) | 23.5% (inactive)
55 | CCC(=O)N1CCc2cc(Br)cc(S(=O)(=O)NCCN3CCCCC3C)c21 (stereo not given) | 77.2% (active)
56 | N#Cc1c(N)nc2c(c1-c1ccccc1)CCCC2 | 14.6% (inactive)
57 | CC(=O)N1CCOc2ccc(S(=O)(=O)N3CCC(C)CC3)cc21 | 7.2% (inactive)
58 | CCn1nc([N+](=O)[O-])c2c(-c3nc4ccccc4o3)c(N)n(CCCOC)c2c1=O | 98.4% (active)
59 | COc1ccccc1Nc1nc(N)nc(-c2cc3ccccc3o2)n1 | 8.7% (inactive)
60 | Cc1csc(SCC(=O)Nc2sccc2C(N)=O)n1 | 2.4% (inactive)

— PubChem BioAssay AID2013 (Sanford-Burnham Center for Chemical Genomics, 2009)
